Activity calls are given as the source filed them. Calls follow the shape of the dose curve; as a rule, active = well fitted curve in the direction sought with a large enough effect; inconclusive = small, poorly fitted or top-dose-only effect, or another doubt; inactive = no such curve, though single readings can be large or run the other way.
The molecules below were run against alpha-glucosidase (Oryza sativa, rice) (UniProt Q653V4) (assay: Counterscreen for Glucocerebrosidase Inhibitors: qHTS Assay for Rice alpha-Glucosidase at pH 5.0 (AID 997)). Details: rice alpha-glucosidase enzyme activity; series mostly up to 76.9 µM.
Excerpt: NIH Chemical Genomics Center [NCGC]
NIH Molecular Libraries Screening Centers Network [MLSCN]
PI Name: Zheng, Wei [NIH]
Alpha-glucosidase is responsible for hydrolysis of terminal, non-reducing 1,4-linked alpha-D-glucose residues with release of alpha-D-glucose. It is a lysosomal hydrolase that is required for the degradation of a small percentage (1-3%) of cellular glycogen in human. Deficiency of this enzyme results in glycogen-storage disease type II (GSDII), also referred to as Pompe disease, an autosomal recessive disorder. Structurally normal glycogen is accumulated in lysosomes and cytoplasm in affected patients, primarily in muscle tissues. Excessive glycogen storage within lysosomes may interrupt normal functioning of other organelles and leads to cellular injury. In turn, this leads to enlargement and dysfunction of the entire organ involved (eg, cardiomyopathy and muscle weakness).
It has reported that the improper folding and trafficking of alpha-glucosidase resulted from the genetic mutations may account for a significant number of Prope patients. […] We optimized this alpha-glucosidase assay in 1536-well plate format for identifying the novel small molecule inhibitors with the structures other than the sugar analogs in order to develop the new pharmacological chaperones.
NCGC Assay Protocol Summary:
This is a fluorogenic enzyme assay with 4-methylumbelliferyl-alpha-D-pyranoside as the substrate and rice alpha-glucosidase as the enzyme preparation. Upon the hydrolysis of this fluorogenic substrate, the resulting product, 1. 4-methyllumbelliferone, can be excited at 365 nm and emits at 440 nm which can be detected by a standard fluorescence plate reader. Data were normalized to the controls for basal activity (without enzyme) and 100% activity (with enzyme). In the AC50 values were determined from concentration-response data modeled with the standard Hill equation.
Assay buffer: 50 mM citric acid, 0.005% Tween-20, pH 5.0. (pH 5.0 is an optimal condition for this enzyme assay)
1536-well assay protocol for the human alpha-glucosidase:
(1) Add 2 ul/well of enzyme (4 nM final)
(2) Add 23 nL compounds in DMSO solution. The final titration was 0.7 nM to 77 uM.
(3) Add 1 ul of substrate (400 uM final)
(4) Incubate at room temperature for 20 min.
(5) Add 2 ul stop solution (1M NaOH and 1M Glycine mixture, pH 10)
(6) Detect the assay plate in a ViewLux plate reader (PerkinElmer) with Ex=365 nm and Em=440nm.
Keywords: Alpha-glucosidase, Prope Disease, pharmacological chaperone, chaperone therapy, high throughput screening, alpha-glucosidase inhibitor, MLSMR, MLSCN, NIH Roadmap, qHTS and NCGC

SMILES	outcome
CN1CCc2cc(O)c(O)cc2[C@H](c2ccccc2)C1	inactive
O=C(O)[C@@H]1CCCN[C@H]1C(=O)O	inactive
CCCCC[C@H](O)CCCC(=O)O	inactive
C=C1C(=O)O[C@@H]2[C@@H]1CC/C(C)=C\CC[C@@]1(C)O[C@H]21	inactive
C/C=C1\C(=O)C[C@@H]2[C@@H]3CCC4=CC(=O)CC[C@@]4(C)[C@H]3CC[C@@]12C	inactive
N#C[C@@H](Cc1ccc(O)c(O)c1)C(=O)N1CCc2ccccc21	inactive
C#CCN1C(C)=C(C(=O)OC)[C@@H](c2cccc([N+](=O)[O-])c2)C(C(=O)OCC)=C1C	inactive
O=C(/C=C\c1ccc(O)c(O)c1)OCCc1ccccc1	inactive
COc1cc2nc(N3CCN(C(=O)[C@H]4COc5ccccc5O4)CC3)nc(N)c2cc1OC	inactive
CNC(=O)[C@@H]1O[C@@H](n2cnc3c(NCc4cccc(I)c4)ncnc32)[C@H](O)[C@@H]1O	inactive
CCCN1C[C@@H](CSC)C[C@H]2c3cccc4[nH]cc(c34)C[C@@H]21	inactive
CCCN(CCc1ccccc1)[C@H]1CCc2c(O)cccc2C1	inactive
O=C1[C@@H]2C=CC=CC2=NC(=S)N1CCN1CCC(=C(c2ccc(F)cc2)c2ccc(F)cc2)CC1	inactive
N[C@H](Cc1cccc(-c2ccccc2CP(=O)(O)O)c1)C(=O)O	inactive
Cc1c(C)c2c(c(C)c1O)CC[C@@](C)(CN1CCN(c3cc(N4CCCC4)nc(N4CCCC4)n3)CC1)O2	inactive
CCCCCCCCCCCCCCCCCC(=O)O[C@H](CC(=O)O)C[N+](C)(C)C	inactive
COc1ccc(NC(=O)/C=C\c2ccc(Cl)cc2)cc1	inactive
C=CCN1CCc2c(cc(O)c(O)c2Br)[C@H](c2ccccc2)C1	inactive
COc1cccc(OC)c1OCCNC[C@@H]1CSc2ccccc2O1	inactive
O=C(/C=C\c1ccc(O)cc1)c1ccc(O)cc1O	inactive

SMILES	outcome
COc1cc2nc(N3CC=[N+](C(=O)c4ccco4)CC3)nc(N)c2cc1OC	inactive
COC(=O)C1=C(C)NC(C)=C(C(=O)OCCN(C)Cc2ccccc2)[C@@H]1c1cccc([N+](=O)[O-])c1	inactive
Clc1ccc(C(c2ccc(Cl)cc2)n2cc[n+](C[C@@H](OCc3ccc(Cl)cc3Cl)c3ccc(Cl)cc3Cl)c2)cc1	inactive
CSc1ccc2c(c1)N(CC[C@H]1CCCCN1C)c1ccccc1S2	inactive
NC(=S)c1ccc[n+]([C@@H]2O[C@@H](COP(=O)([O-])OP(=O)(O)OC[C@@H]3O[C@@H](n4cnc5c(N)ncnc54)[C@@H](OP(=O)(O)O)[C@H]3O)[C@@H](O)[C@H]2O)c1	inactive
OC[C@@H]1O[C@@H](n2cnc3cncnc32)[C@@H](O)[C@H]1O	inactive
Nc1ncnc2c1ncn2[C@@H]1O[C@@H](CO)[C@H](O)[C@@H]1O	inactive
CNCC[C@H](Oc1ccccc1C)c1ccccc1	inactive
FC(F)(F)c1cc(CO[C@@H]2CCCN[C@H]2c2ccccc2)cc(C(F)(F)F)c1	inactive
NC[C@@H]1O[C@@H](O[C@H]2[C@@H](O)[C@H](O[C@@H]3[C@H](O)[C@H](N)C[C@H](N)[C@H]3O[C@@H]3O[C@@H](CO)[C@H](O)[C@H](O)[C@@H]3N)O[C@H]2CO)[C@H](N)[C@H](O)[C@@H]1O	inactive
N[C@H](Cc1ccc(F)cc1)C(=O)O	inactive
CCCCCC[C@@H]([C@H](C)O)n1cnc2c(N)ncnc21	inactive
COc1cccc2c1[C@@H]1CN(CCCCn3c(=O)[nH]c4c(sc5ncc(-c6ccccc6)nc54)c3=O)C[C@H]1CO2	inactive
Cc1cc(C)c(/C=C2/C(=O)Nc3ccccc32)[nH]1	inactive
C[C@H](N)C1CCC(C(=O)Nc2ccncc2)CC1 (stereo not given in full)	inactive
CC(C)(C(=O)O)c1ccc([C@@H](O)CCCN2CCC(C(O)(c3ccccc3)c3ccccc3)CC2)cc1	inactive
c1ccc2c(c1)CCC[C@H]2C1=NCCN1	inactive
Cn1c(=O)c2c(nc(/C=C\c3cccc(Cl)c3)n2C)n(C)c1=O	inactive
CC(=O)S[C@@H]1CC2=CC(=O)CC[C@@]2(C)[C@H]2CC[C@]3(C)[C@H](CC[C@@]34CCC(=O)O4)[C@H]12	inactive
CC1CCN(CC[C@@H]2CCCN2S(=O)(=O)c2cccc(O)c2)CC1	inactive

Source: PubChem BioAssay (NCATS)
